Sampled rows, rich in hits. Any-hit rate of the full collection: about 19%.
IL-1B inflam inh: inhibitors of inflammasome signaling (IL-1 beta secretion); activity change, % at 57.5 µM; THP-1 LPS/ATP IL-1B secretion, AlphaLISA, 16 h; active compounds read low; AID 743279; 4.7% of 360,000 active; in the data active = activity change below about -50%; inconclusive = mostly about -30% to -49%
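THP-1 cells pretreated 1 hr with compounds (up to 57.5 uM final), then stimulated with LPS (250 ng/mL final) plus ATP (1.25 mM final); secreted IL-1B measured by AlphaLISA after 16 hr, decreased signal indicating inhibition.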
ELG1 DNA repair: ELG1-dependent DNA repair inhibition; HEK293T ELG1-luciferase reporter, luminescence, 16 h; DNA damage induced by 5-fluorouridine; Potency, µM (doses to about 46.1 µM), for inactives: at the top dose activity change, negative = inhibition, hits mostly inhibitors; 2.3% of 330,000 active; also: potency is read from the fitted curve at half-maximal effect; nearly all actives have a fitted effect of over 55% in size
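DMSO vehicle served as the neutral condition. Each well held 2,000 cells given 5-fluorouridine plus compound; after 16 hr at 37 °C/5% CO2, ONE-Glo was added and luciferase measured 30 min later.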
DT40 TDP1 CPT: growth inhibition of DT40 Tdp1-/-;hTDP1 cells with camptothecin (screen for TDP1 inhibitors) | chicken DT40 Tdp1-/-;hTDP1 cells + 20 nM CPT, ATP luminescence, 48 h | Potency, µM (series often up to 46.2 µM), without a hit: top-dose activity change, negative = growth inhibition, most hits filed as inhibitors | 12% of 420,000 active; also: potency is read from the fitted curve at half-maximal effect; nearly all actives have a fitted effect of over 55% in size
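Chicken DT40 Tdp1-/- cells stably complemented with human TDP1 were seeded at 400 cells/well in medium containing 20 nM camptothecin, exposed to pin-transferred compounds, and grown at 37 °C for at least 48 hr. Viability was read as ATP luminescence.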
DT40 TDP1 no CPT: qHTS for Inhibitors of human tyrosyl-DNA phosphodiesterase 1 (TDP1): qHTS in cells in absence of CPT; 15% of 420,000 active; DT40 Tdp1-/- hTDP1 cells, no CPT, ATP luminescence, 48 h; AID 686978, 2013; Potency, µM (doses to about 46.2 µM), for inactives: at the highest dose activity change, negative = growth inhibition, usual class: inhibitors; also: potency is read from the fitted curve at half-maximal effect; nearly all actives have a fitted effect of over 55% in size
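Camptothecin absent (DMSO only). Human TDP1-complemented DT40 knockout cells, 400 cells/well, 37 °C for minimum 48 hr; ATP measured via CellTiter-Glo, 30 min dark incubation, luminescence.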
HT1080 IDH1KD tx: toxicity to HT-1080 IDH1 knockdown cells (counter line); HT-1080 IDH1 knockdown viability, ATP luminescence, 48 h; 2% of 360,000 active; Potency, µM (doses to about 46.1 µM), inactives show at the highest dose activity, negative = toxicity, most hits filed as cytotoxic;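 also: potency is read from the fitted curve at half-maximal effect; 0% = DMSO wells and -100% = cell-free medium wells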
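After a 2 h attachment period, IDH1KD HT-1080 cells took pin-transferred compound for 48 h at 37 °C; ATP-based luminescence after 10 min room-temperature reagent incubation reported viability.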
HT1080NT lethal: kills 2HG-producing HT-1080-NT fibrosarcoma cells; 1.6% of 360,000 active; Potency, µM (highest dose often 46.1 µM), without a hit: at the top dose activity, negative = less viability, hits mostly cytotoxic; HT-1080-NT fibrosarcoma viability, CellTiter-Glo ATP luminescence, 48 h;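 also: NT is the 2HG producing partner of a matched IDH1 knockdown line; potency is read from the fitted curve at half-maximal effect; 0% = DMSO-treated cells and -100% = media-only wells without cells; nearly all actives have a fitted effect of over 55% in size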
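Compounds were tested in concentration-response format on HT-1080-NT cells for 48 hours at 37 degrees C. Cell viability came from CellTiter-Glo luminescence; curves were classified by r2, response magnitude and activity.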
* = called active by the depositor; ? = inconclusive; / = no result shown; ! = a repeat was not active. Unless noted, calls follow the shape of the dose curve; as a rule, active = well fitted curve in the direction sought with a large enough effect; inconclusive = small, poorly fitted or top-dose-only effect, or another doubt; inactive = no such curve, though single readings can be large; an effect the other way counts as inactive or inconclusive. Unless noted, % is scaled to controls: 0 for no effect and ±100 for the full control effect.

SMILES | IL-1B inflam inh | ELG1 DNA repair | DT40 TDP1 CPT | DT40 TDP1 no CPT | HT1080 IDH1KD tx | HT1080NT lethal
CCOC(=O)[C@]12CCC=C1N(Cc1ccc(Cl)cc1Cl)C(=O)[C@H](CC(=O)NCc1cccc(C(F)(F)F)c1)C2 | 0 | / | ? | ? | ? | ?
COc1ccc(C2c3ccc(O)cc3Oc3ncn4nc(-c5ccncc5)nc4c32)cc1OC (stereo not given) | -70* | ? | ? | 23µM* | 0% | -15%
CCOC(=O)[C@@H]1[C@H]2COc3ccc(Br)cc3[C@@H]2N2C(=O)N(c3ccc(C(F)(F)F)cc3)C(=O)[C@@]12C | 13 | -21% | 21µM* | 23µM* | -2% | 3%
COc1coc(C(O)CN)cc1=O (stereo not given) | 4 | 2% | -7% | -4% | 5% | -2%
COc1ccc(/C=C2\SC(N3CCc4ccccc4C3)=NC2=O)cc1 | ? | -2% | ? | ? | 9% | 3%
CC(/C=C/c1ccc(O)cc1)=N/O | -24 | 23µM* | 15µM* | 21µM* | -5% | -2%
Cc1ccc(Cn2c(C(=O)Nc3cccc(Cl)c3)cc3sccc32)cc1 | / | / | 18µM* | ? | / | /
CC(C)C(=O)N1CCN(c2ccc(NC(=O)c3ccc4c(c3)OCCO4)cc2)CC1 | 9 | 17% | 4% | 1% | ? | ?
CCCCNCCOCCOc1ccccc1-c1ccccc1 | ? | -14% | 23µM* | 29µM* | -18% | -22%
Cc1cc(C)c(NC(=O)CO/N=C2\CCCc3nonc32)c(C)c1 | 17 | 1% | 1% | -13% | -2% | -10%
Nc1ccc(N=Nc2ccccc2)c(N)n1 | -20 | ? | 9.4µM*! | 11µM*! | -1% | 2%
CCOC(=O)c1ccc(NC(=O)CCc2c(C)nc3c(c(C)nn3C(C)(C)C)c2C)cc1 | / | / | 16µM* | 18µM* | / | /
CN(C(=O)c1cc(S(=O)(=O)N2CCc3ccccc32)cn1C)C1CCCCC1 | -3 | -25% | 21µM* | 18µM* | -17% | -2%
CCOC(=O)C1CCN(C(=O)CCCn2nc(C)c3c(C)n(-c4ccc(C)cc4)nc3c2=O)CC1 | ? | -5% | ? | -17% | -5% | -3%
Cc1nn(C)c(Cl)c1CN1CCOc2ccc(CN3CCC(Oc4cccnc4)CC3)cc2C1 | / | / | 10µM* | 8.2µM* | / | /
NC(=O)COc1ccc(-c2noc(COc3ccc(Cl)cc3)n2)cc1 | / | / | -13% | -13% | / | /
Fc1cc(Cl)ccc1Nc1nc(NCc2ccccc2)nc2ccsc12 | -15 | / | 12µM* | 9.2µM* | -16% | 0%
CC1Cc2ccccc2N1c1ncnc(N)c1[N+](=O)[O-] (stereo not given) | -92* | 1.5µM* | 4.1µM* | 1.5µM* | 6% | -11%
O=C(O)c1nn(Cc2csc(-c3ccccc3)n2)c(=O)c2ccccc12 | 5 | 24% | ? | 12µM* | 10% | 18%
COc1ccc(NC(=O)c2ccc3[nH]c(C)c(C)c3c2)c(OC)c1 | -6 | 0% | 23µM* | 18µM* | -20% | -4%
O=C1NC[C@@H](CCCCN2C[C@H](Cc3ccc(O)cc3)N(CCc3ccccc3)C(=O)C2=O)N(CCc2ccccc2)C1=O | -27 | / | 0% | 1% | 1% | -2%
CCCCCC(=O)N1C[C@@H](n2cc(COC(=O)c3ccccc3)nn2)[C@H](O)C[C@@H]1c1ccc(C)cc1 | 24 | / | -21% | -17% | 9% | 18%
CC(=O)Nc1nnc(CCS(=O)(=O)c2ccc(C)cc2)s1 | 5 | / | -12% | ? | 22% | 29%
CCc1ccccc1N1CC(C(=O)Nc2cc(S(=O)(=O)N3CCCC3)ccc2Cl)CC1=O (stereo not given) | 15 | ? | ? | 15µM* | 16% | 0%
CC(C)CCN(C(=O)Cc1ccc(Cl)c(Cl)c1)c1c(N)n(Cc2ccccc2)c(=O)[nH]c1=O | ? | -3% | ? | 26µM* | -10% | ?
SMILES | IL-1B inflam inh | ELG1 DNA repair | DT40 TDP1 CPT | DT40 TDP1 no CPT | HT1080 IDH1KD tx | HT1080NT lethal
COc1ccc(NS(=O)(=O)c2cccc(C(=O)N3CCN(c4ccccc4O)CC3)c2)cc1 | -9 | ? | ? | ? | 12% | 5%
CCCCOc1ccc(C(=O)NCC(c2ccc(Cl)cc2)N2CCOCC2)cc1 (stereo not given) | / | / | 15µM* | 21µM* | / | /
C=CCN1CC(C(=O)N2CCC(Cc3ccc(Cl)cc3)(C(=O)OCC)CC2)CC1=O (stereo not given) | 17 | 0% | ? | -26% | 3% | 1%
COc1cc(-c2noc(C3CC(=O)N(c4cc(C)ccc4C)C3)n2)cc(OC)c1OC (stereo not given) | / | / | 18µM* | 16µM* | / | /
CC(=O)NC(c1cc(Cl)c2cccnc2c1O)C(C)C (stereo not given) | / | -25% | / | / | / | /
COc1ccccc1CNc1nc(NCc2ccccc2)nc2ccsc12 | -100* | / | 23µM* | 15µM* | 18µM* | 26µM*
COc1ccc(CNC(=O)COc2ccc(Br)c(C)c2)cc1 | 0 | 0% | -4% | 16% | -1% | 7%
COCOCCn1cc(CN2CCS(=O)(=O)N(Cc3ccc(-c4ccc(OC)nc4)cc3)C(C(C)C)C2=O)nn1 (stereo not given) | -18 | / | 13µM* | 8.2µM* | -10% | -11%
N#CCC(=O)Nc1ccc(C(=O)OCC(=O)Nc2ccc3ccccc3c2)cc1 | 13 | ? | -4% | 8% | 5% | 2%
COc1ccc(Oc2ncc3nc(C)c(=O)n(CCc4ccccc4)c3n2)cc1 | / | / | -5% | -2% | / | /
CCN(CC)C(=O)c1ccc2sc([C@@H]3O[C@H](CO)[C@H](O)[C@H](O)[C@H]3O)nc2c1 | -1 | / | -3% | 1% | 19% | 20%
COc1ccc(C(=O)Nc2ccc(N3CCN(C)CC3)cc2)cc1 | -8 | ? | ? | -7% | -1% | 3%
CC1CCCN(S(=O)(=O)c2ccc(NC(=O)Cc3ccc(S(=O)(=O)N4CCOCC4)s3)cc2)C1 (stereo not given) | ? | -21% | ? | 18µM* | -8% | -9%
CCOc1cc(C)c(Cl)cc1S(=O)(=O)n1cnc2ccccc21 | 3 | 0% | -28% | ? | -8% | -2%
CCN1CCN(c2ccc(NC(=O)c3ccc(Cl)c(S(=O)(=O)N4CCCC4)c3)cc2)CC1 | -10 | -1% | ? | ? | ? | ?

Compound activity as filed in PubChem.
